Assay outcomes deposited in PubChem by National Center for Advancing Translational Sciences (NCATS).
LMNA splice mod: modulators of lamin A splicing; HeLa LMNA splicing GFP/RFP minigene ratio, 48 h; Potency, µM (titrated, usually from 46.1 µM), without a hit: top-dose ratio change, negative = inhibition, most hits filed as inhibitors; hit rate 0.01% among 200,000; active = well fitted inhibition curve with a large enough effect in the signal ratio, with a control signal flat, not every such curve was filed as active; inconclusive = small, poorly fitted or top-dose-only effect, or effect the other way, or a change in a side signal; the % refers to the signal ratio; note: potency is the fitted concentration of half-maximal effect
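Read-out is the ratio of GFP to DsRed2 object intensity, acquired by 488 nm laser-scanning cytometry on HeLa lamin A-EGFP minigene reporter cells. Compound incubation 48 hrs at 37 °C in Opti-MEM with 2% FBS; DMSO 0.5% final.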
IMPase cell inh: IMPase inhibition in cells; CHO-M1 cells, IP1 accumulation, HTRF TR-FRET ratio; AID 901; P97697; inhibition (IP1 accumulation), % at 46.1 µM; 120,000 tested, under 10 active; active = well fitted curve in the direction sought with a large enough effect in the signal ratio, not every such curve was filed as active; inconclusive = small, poorly fitted or top-dose-only effect, or a change in a side signal; inactive = no such curve, though single readings can be large or run the other way; the % refers to the signal ratio;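 note: cells stimulated with carbachol in lithium chloride buffer; plate controls were DMSO basal wells for no effect and reference inhibitor wells for full effect; higher means more IMPase inhibition seen as more IP1 and lower FRET ratio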
Target sequence (P97697 whole entry, looked up): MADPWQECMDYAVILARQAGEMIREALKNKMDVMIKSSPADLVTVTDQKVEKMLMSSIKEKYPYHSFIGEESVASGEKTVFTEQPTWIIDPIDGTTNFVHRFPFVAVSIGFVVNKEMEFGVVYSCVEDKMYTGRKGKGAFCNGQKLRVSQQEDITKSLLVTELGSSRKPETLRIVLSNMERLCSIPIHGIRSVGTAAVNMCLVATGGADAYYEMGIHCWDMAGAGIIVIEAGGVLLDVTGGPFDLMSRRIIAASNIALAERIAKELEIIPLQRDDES
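Carbachol-driven Gq signalling in CHO-M1 cells (2000/well) generates IP1. Compounds that block IMPase raise IP1 and so reduce the FRET signal from Eu-anti-IP1 and d2-IP1 after a 10 min room-temperature lysis.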
PNC assembly inh: perinucleolar compartment assembly inhibition; activity change (PNC), negative = inhibition, % at 10 µM; hit rate 3.1% among 140,000; PC3M PTB-GFP, PNC prevalence imaging, 16 h; stronger effect = lower value;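 active = readout at or below -70, meaning at least 70% loss of cells showing the perinucleolar compartment, a nuclear body marking cancer cells; inconclusive = readout between -30 and a set limit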;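 note: plate controls were DMSO wells for no effect and camptothecin positive control wells for full effect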
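PC3M cells stably expressing PTB-GFP, 750–1000 cells/well, treated 16 h at 37 °C with compound (23 nl of library stock), in duplicate. After paraformaldehyde fixation and Hoechst stain, imaged at 20x; PNC prevalence scored by image analysis.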
The depositor's hits bear a star; ? = inconclusive; nt = not tested or not shown; [ ] = remark or other dose. The entries come from a sample that favours hits as a whole. Unless noted, % is set by controls: 0 for no effect and ±100 for the full control effect.

SMILES | LMNA splice mod | IMPase cell inh | PNC assembly inh
COC(=O)c1ccccc1NC(=O)CSc1nc(-c2ccco2)cc(C(F)(F)F)n1 | ? | -13.5 | -82.1*
O=C(Cc1cn(Cc2cccc(Cl)c2)c2ccccc12)N1CCCC1 | ? | 6.3 | -5.2
CC1=CC=CC2=NC(=O)CC(C)(C(=O)O)N12 (stereo not given) | 6.8%[46 µM] | nt | nt
CNC(=O)C(=O)NCC1OCCCN1S(=O)(=O)c1cccs1 (stereo not given) | 2.9% | nt | 17.2
COc1ccccc1Cc1nc2ccccc2nc1SCC(=O)Nc1cc(Cl)ccc1OC | 3.2%[46 µM] | nt | nt
CCCCN(CC)CCCNC(=O)CC1Oc2ccccc2NC1=O (stereo not given) | -6.2% | -2.0[1.84 µM] | -109.2*
Cc1ccc(Cl)cc1N1CCN(C(=O)c2c(C)oc3ncnc(N4CCCCC4)c23)CC1 | -13.7%[46 µM] | nt | nt
CCCCNC(=O)CSc1nnc(-c2ccc(S(=O)(=O)N3CCCC3)cc2)n1C | 4.7% | 1.1 | -100.0*
COc1ccccc1/C=C/C(=O)N1CCOCC1 | 10.3% | 4.3 | 50.7
O=C(OCCN1CCOCC1)c1ccc2c(c1)OCCO2 | -7.5% | -2.2 | -11.6
Nc1nc(C(F)(F)F)cc(=O)n1N | -18.9%[46 µM] | nt | nt
O=C(C1CCCN1C(=O)c1cccs1)N1CCc2ccccc21 (stereo not given) | ? | -1.6 | -97.9*
CC(C)OC(=O)c1c(NC(=O)C2c3ccccc3Oc3ccccc32)sc2c1CCCC2 | nt | 8.9 | nt
CCCCc1nc2c(c3c1C[C@H](C)OC3)CN(C(=O)c1cc(I)ccc1F)CC2 | 17.4%[9.22 µM] | nt | nt
CCOC(=O)N1CCC(NC(=O)CCN2C(=O)C3C4C=CC(C4)C3C2=O)CC1 (stereo not given) | -0.6% | -2.9 | -101.5*
COc1ccc(NC(=O)c2ccco2)cc1NC(=O)c1cc(OC)c(OC)c(OC)c1 | nt | -1.6 | nt
Cc1cccc(NC(=O)NNC(=O)COc2ccc(Cl)cc2)c1 | -3.5%[46 µM] | nt | nt
NC(=O)CSc1nnc2n(-c3ccccc3)c(=O)c3c4c(sc3n12)CCCCC4 | -0.1% | 1.8 | -81.4*
CCC(CO)NC(=O)c1cccc(S(=O)(=O)N2c3ccccc3CC2C)c1 (stereo not given) | 3.2% | -4.9 | -18.6
Cn1c(Cl)c(/C=N/OC(=O)c2ccc(Cl)cc2)c2ccccc21 | -2.2% | -3.5[1.84 µM] | 15.1
O=C(COc1ccc(Cl)cc1)Nc1ccccc1C(=O)OCc1cc(=O)n2ccsc2n1 | -1.2%[46 µM] | nt | nt
COC(=O)CCC(=O)Nc1sc(C)c(C)c1C(N)=O | 1.7% | -4.3 | 14.4
Cc1cn(C2OC(COC(=O)c3ccccc3)C(OC(=O)c3ccccc3)C2OC(=O)c2ccccc2)c(=O)[nH]c1=O (stereo not given) | -6.9% | -3.8 | -118.9*
CC(C)OC(=O)n1c(=S)oc2ccccc21 | -3.2% | 1.1 | -3.7
COc1ccc(Cl)cc1NC(=O)C(C)N(C)Cc1cccc(Cl)c1Cl (stereo not given) | ? | 1.5 | -101.1*
SMILES | LMNA splice mod | IMPase cell inh | PNC assembly inh
O=C1c2ccccc2NC2(CCCC2)N1O | 3.4% | 4.3 | -107.7*
CCN1CCN(C(=S)Nc2ccc3nc4n(c(=O)c3c2)CCCCC4)CC1 | -5.2%[46 µM] | nt | nt
CCCCN1CCCc2cc(CN(CCCN3CCOCC3)C(=O)Nc3ccc(CC)cc3)ccc21 | -16.1%[46 µM] | nt | nt
Cc1cccc(-n2c(SCC(=O)Nc3nnc(C)s3)nnc2-c2ccoc2C)c1 | 23.2% | 0.4 | 20.1
O=S(=O)(c1ccc2ccccc2c1)N1CCC(c2nc(-c3ccncc3)no2)CC1 | ? | -17.3 | -100.0*
Cc1cccc(N2CCN(S(=O)(=O)c3c(C(=O)N4CCC(C)CC4)c(C)n(C)c3C)CC2)c1C | 0.0%[46 µM] | nt | nt
O=C(NCCCN1CCN(c2ccccc2F)CC1)C1COc2ccccc2C1 (stereo not given) | -18.0%[46 µM] | nt | nt
COCCn1c(SCC(=O)Nc2nnc(C)s2)nnc1-c1cc2ccccc2cc1O | ? | 6.1 | -90.9*
CCn1cc(/C=N\NC(=O)Cc2ccc([N+](=O)[O-])cc2)c(C)n1 | -2.1% | nt | -7.7
CCCCC(=O)OCc1cc(=O)n2nc(C3CC3)sc2n1 | 13.5%[46 µM] | nt | nt
CCC(C)NC(=O)C1CCN(S(=O)(=O)c2ccc3c(ccn3CC)c2)CC1 (stereo not given) | -10.4%[46 µM] | nt | nt
NC(=O)N/N=C\c1cc(Br)ccc1O | -12.7% | nt | 7.0
COc1ccccc1CNC(=O)COC(=O)c1cc(-c2ccco2)nc2ccccc12 | -7.2% | 1.6 | 20.2
CCOc1ccc(NS(=O)(=O)c2ccc3[nH]cc(C(=O)NCCc4ccccc4)c(=O)c3c2)cc1 | -5.1%[46 µM] | nt | nt
CCOC(=O)c1cc2occc2n1CC(=O)N1CCCc2ccccc21 | -1.5% | 12.7 | -83.6*
CCCn1c2ccccc2c2nc3ccccc3nc21 | ? | -18.3 | ?
CSc1c(CC(=O)Nc2ccccc2Cl)n(Cc2ccccc2)c2ccccc12 | ? | 3.7 | 5.6
COC(=O)C(CCSC)NC(=O)c1c(C)oc2ncn(CC(C)C)c(=O)c12 (stereo not given) | 9.0%[46 µM] | nt | nt
O=[N+]([O-])c1ccc(N2CCN(S(=O)(=O)c3ccccc3)CC2)cc1NCCN1CCOCC1 | -21.1% | 4.0 | 16.7
CCN(CC)c1ccc(/C=N/NC(=O)c2ccco2)cc1 | ? | nt | -93.8*
Cc1ccccc1NC(=O)CCC(=O)OCC(=O)c1cccc([N+](=O)[O-])c1 | 5.7%[46 µM] | nt | nt
COC(=O)/C(=C1/Oc2cc(C)oc(=O)c2S1)C(F)(F)F | ? | -3.1 | -100.0*
CN(C)CCCCCNCCCNC(=O)/C=N\O | 2.7% | 1.1 | ?
NS(=O)(=O)c1ccc(CCN2C(=O)/C(=C\c3ccc(Cl)cc3)SC2=S)cc1 | ? | nt | -83.7*
Cc1ccc(CNC(=O)CN2N=C(c3ccc(C)cc3)CCC2=O)cc1 | -7.5%[46 µM] | nt | nt
SMILES | LMNA splice mod | IMPase cell inh | PNC assembly inh
CCN(CC)CCNC(=O)c1cc2c(-c3ccc(Cl)cc3)nn(C)c2s1 | ? | 0.6 | 4.5
O=S(=O)(Nc1ccc(Cl)c(C(F)(F)F)c1)c1cnc[nH]1 | -10.6% | 1.6 | -12.3
COC(=O)CCS(=O)(=O)c1nc(-c2ccccc2)cc(C(F)(F)F)n1 | ? | 19.7 | 19.9
O=C1c2ccccc2-c2onc3ccc(NCc4ccco4)c1c23 | ? | ? | -16.4
O=c1cc(-c2ccc(F)cc2)nc(SCc2nc(-c3cccc(C(F)(F)F)c3)no2)[nH]1 | -4.6%[46 µM] | nt | nt
CCCOc1ccc2c3c(c(=O)oc2c1OCCC)CCCC3 | ? | -0.4 | -111.4*
N#Cc1nc(COc2ccccc2Cl)oc1N1CCCCCC1 | -1.0% | -4.0 | -121.7*
Cn1c(SCC#N)nnc1-c1ccc2c(c1)OCO2 | -10.6% | 0.3 | -118.8*
NC(=O)c1ccccc1NC(=O)CCc1ccccc1 | ? | 3.1 | 1.4
N#C/C(=C/c1ccc(N2CCOCC2)o1)c1ccc(Br)cc1 | 9.4% | -8.2 | 29.7
CCOc1ccc(CCNc2ncnc3onc(-c4ccc(F)cc4)c23)cc1OCC | -2.0%[46 µM] | nt | nt
Cc1cc(NC(=O)CSc2nc(-c3cccs3)cc(C(F)(F)F)n2)no1 | ? | 12.0 | -96.8*
COc1ccc(CCNc2nc(-c3sc(N)nc3C)cs2)cc1OC | -11.2% | -0.6 | -107.7*
O=c1oc(-c2ccc(F)cc2)nc2ccsc12 | -1.3% | 0.5 | -111.4*
CCOC(=O)c1cc(-c2ccc(OC)cc2)n(CCC(=O)NC2CCC(C)CC2)c1C (stereo not given) | -17.2%[46 µM] | nt | nt
CC(=O)C1=C(C)NC(SCSc2ccccc2)=C(C#N)C1c1cccnc1 (stereo not given) | -12.6% | 3.9 | -86.4*
CC[n+]1c(S(=O)(=O)[O-])ccc2ccc(C)cc21 | ? | -8.0 | 1.4
